PubChem BioAssay (NCI)
This is part of a sample that, as a whole, favours compounds with a hit. Of some 83,000 tested, about 20% had one in any assay.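 Negative percent growth values reflect cell death: -40 means 40% of the cells present at the start died, and -100 means all died.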 Values without a mark were called inactive. Activity calls are given as the source filed them. How the source made its calls: active means growth percent below 10; inactive means the rest.

How the values were obtained:
Assay in all cases: NCI-60 one-dose screen, 48 h (100 = growth as untreated, 0 = no growth, -100 = all killed)
Conditions in all cases: 10 µM unless noted
HCT-15 colon = tested on: HCT-15 colon
HT29 colon = tested on: HT29 colon
SNB-75 CNS = tested on: SNB-75 CNS
SNB-19 CNS = tested on: SNB-19 CNS
U251 CNS = tested on: U251 CNS
PC-3 prostate = tested on: PC-3 prostate
SK-MEL-5 melanoma = tested on: SK-MEL-5 melanoma
UACC-62 melanoma = tested on: UACC-62 melanoma
LOX IMVI melanoma = tested on: LOX IMVI melanoma
SK-MEL-28 melanoma = tested on: SK-MEL-28 melanoma

Compound | growth (HCT-15 colon) | growth (HT29 colon) | growth (SNB-75 CNS) | growth (SNB-19 CNS) | growth (U251 CNS) | growth (PC-3 prostate) | growth (SK-MEL-5 melanoma) | growth (UACC-62 melanoma) | growth (LOX IMVI melanoma) | growth (SK-MEL-28 melanoma)
CN(C)CSc1nc2ccccc2s1 | 97.9% | 95% | 75.2% | 110% | 103% | 74.8% | 96.9% | 95.9% | 90% | 108%
C=C1C(=O)O[C@H]2[C@H]1CC/C(COC(=O)NCc1nc3ccccc3[nH]1)=C\CC[C@@]1(C)O[C@@H]21 | 103% | 63.8% | 91.9% | 98.6% | 92.9% | 85.6% | 97% | 80% | 75.9% | 73.1%
c1cc(CNC23CC4CC(CC(C4)C2)C3)cc(C[N+](Cc2cccc(CNC34CC5CC(CC(C5)C3)C4)c2)(Cc2cccc(CNC34CC5CC(CC(C5)C3)C4)c2)Cc2cccc(CNC34CC5CC(CC(C5)C3)C4)c2)c1 (stereo not given) | 3.19% [42 µM] (active) | -5.66% [42 µM] (active) | 36.9% [42 µM] | 31.2% [42 µM] | 11.6% [42 µM] | 43% [42 µM] | 23.1% [42 µM] | 30.3% [42 µM] | -4.47% [42 µM] (active) | 51.5% [42 µM]
COC(=O)[C@]1(C)CCC[C@]2(C)[C@H]3C[C@H]4C(C(C)C)=C[C@]3(CC[C@H]21)[C@@H]1C(=O)N(CCC#N)C(=O)[C@@H]14 | 83.2% | 70.5% | 93% | 102% | 87.8% | 31.2% | 71.6% | 62.9% | 98.1% | 108%
COc1ccc(Cl)c([N+](=O)[O-])c1 | 103% | 107% | 98.2% | 103% | 106% | 105% | 99.2% | 97% | 97.2% | 106%
COc1cc(C(C)c2ccc3c(ccn3C)c2)cc(OC)c1OC (stereo not given) | 15.9% | 3.88% (active) | 47% | 33.5% | 14.4% | 23.2% | -51.8% (active) | 32.7% | 23.2% | 67%
CCCCc1n(Cc2ccc3ccccc3n2)cc[n+]1Cc1ccc2ccccc2c1 | 76.7% | -8.3% (active) | 15.7% | 7.08% (active) | 5.73% (active) | 1.01% (active) | -94.3% (active) | -57.7% (active) | -26.5% (active) | 0.554% (active)
O=C(Nc1cc(Br)ccn1)c1cc2cc(Nc3nc(-c4ccccc4)nc4ccccc34)ccc2oc1=O | 107% | 104% | 92.3% | 107% | 107% | 93.6% | 101% | 103% | 83.8% | 114%
C#C[C@@]1(O)[C@@H](CO)O[C@@H](n2cc(I)c3c(N)ncnc32)[C@@H]1O | 5.73% (active) | 2.8% (active) | -10.1% (active) | 8.06% (active) | -0.637% (active) | 4.04% (active) | -9.34% (active) | 4.29% (active) | -42.3% (active) | 43.2%
NC(=N\N=C\c1ccccc1O)/C(N)=N/N=C/c1ccccc1O | 66% | 73.8% | 84.4% | 84.4% | 82.7% | 56.1% | 84.6% | 68.9% | 48.6% | 90.5%
NS(=O)(=O)c1ccc(-n2nc(-c3ccccc3)ccc2=O)cc1 | 108% | 112% | 114% | 101% | 99.2% | 96.2% | 109% | 89.6% | 104% | 104%
COc1cc(/C=C/C(=O)/C=C/c2cc3ccc(Cl)cc3n(Cc3ccccc3)c2=O)ccc1O | -46.1% (active) | -46.5% (active) | 63.3% | 13.3% | -64.7% (active) | -2.36% (active) | -80.5% (active) | -56% (active) | -90% (active) | 3.48% (active)
C=C1C(=O)O[C@H]2[C@H]1CC/C(COC(=O)N1CCC[C@H]1C(=O)Nc1ccc(OC)c(C(N)=O)c1O)=C\CC[C@@]1(C)O[C@@H]21 | 59.6% | -8.09% (active) | 84% | 60.5% | 51.6% | 74.4% | 63.7% | 34.5% | 43.4% | 49.4%
COc1ccc(Nc2nc(SCC(C)C)nc(-c3ccc(F)cc3)c2C#N)cc1 | 46% | 24.3% | 70.6% | 50.3% | 56.7% | 49.2% | 53.6% | 40.6% | 57.8% | 72.2%
Nc1c(C(=O)Nc2cccc3ccccc23)sc2nc3c(cc12)CCCCCC3 | 24.6% | 0.156% (active) | 10.6% | 27.8% | 14.4% | 35.1% | 45.6% | 32.4% | 49.1% | 65.8%
O=C1[C@@H](OS(=O)(=O)CC(F)(F)F)[C@H](c2ccc(F)cn2)N1c1cc2c3ccccc3ccc2c2ccccc12 | 61.9% | 64.1% | 83.4% | 77.9% | 69.2% | 62.8% | 67.2% | 58.3% | 70.3% | 79.7%
